Source: the supplement of paper PMC10849652
About 7,900 targets were measured; listed, in parts, are those with a hit and a random draw of the rest. About 0.6% of all pairs of compound and target were hits. Unmarked numbers belong to inactive results.

Legend:
Test in all cases: log2 fold change, soluble protein after heating vs DMSO (PISA); higher = thermal stabilisation; K562 cells, 10 uM, 30 min; active = over 0.2 and 3.5 SD of the protein, either way, in both replicates (recomputed)
erlotinib = compound: C#Cc1cccc(Nc2ncnc3cc(OCCOC)c(OCCOC)cc23)c1 [erlotinib]
Outline: (§1)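 Soluble protein was defined as the supernatant after 21,000xg for 90 min. It came from K562 cells at 2×10^6 cells/mL given 10 μM compound for 30 min, heated in aliquots for 3 min across 48°C-58°C, pooled, and extracted in PBS with 0.5% NP-40 at 4°C, and was quantified by TMTpro 16plex LC-MS/MS with equalised channel sums. Thermal stability against control samples, from duplicates, is reported as log2 fold change.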

[1] = compound: C/C(=N\NC(=O)C1=CC(=CC=C1)S(=O)(=O)N2CCOCC2)/C3=C(C=CC(=C3)Cl)O
Outline: as §1

[2] = compound: C1=CC(=C(C=C1Cl)C2=NC3=NC=CN=C3C(=N2)NC4=CC=NC=C4)F
Outline: as §1

[3] = compound: C1=CC(=CC=C1C2=NC3=C(N2)C=C(C=C3)C(=O)N)OC4=CC=C(C=C4)Cl
Outline: as §1

[4] = compound: C1=CC2=C(C=CC(=C2)/C=C\3/C(=O)NC(=NCC4=CC=CS4)S3)N=C1
Outline: as §1

[5] = compound: C1=CC2=NC=CN=C2C=C1/C=C/3\C(=O)NC(=O)S3
Outline: as §1

[6] = compound: C1=CC=C(C=C1)C2=NC(=C(N2)C3=CC=NC=C3)C4=CC(=C(C=C4)Cl)O
Outline: as §1

[7] = compound: C1=CC=C2C(=C1)C3=NNC4=CC=CC(=C43)C2=O
Outline: as §1

[8] = compound: C1CCN(C1)C(=O)NC2=CC=CC(=C2)NC3=NC=C(C(=N3)NCCC4=CN=CN4)Br
Outline: as §1

[9] = compound: C1CN(CCC1(CC2=CC=C(C=C2)Cl)N)C3=NC=NC4=C3C=CN4
Outline: as §1

IRAK-1-4 Inhibitor I = compound: C1COCCN1CCN2C3=CC=CC=C3N=C2NC(=O)C4=CC(=CC=C4)[N+](=O)[O-] [IRAK-1-4 Inhibitor I]
Outline: as §1

ibrutinib = compound: C=CC(=O)N1CCC[C@@H](n2nc(-c3ccc(Oc4ccccc4)cc3)c3c(N)ncnc32)C1 [ibrutinib]
Outline: as §1

[10] = compound: CC(=O)c1cnc2ccc(-c3cc(Cl)c(O)c(Cl)c3)nc2c1N[C@H]1CC[C@H](CN(C)C)CC1
Outline: as §1

ralimetinib = compound: CC(C)(C)Cn1c(N)nc2ccc(-c3[nH]c(C(C)(C)C)nc3-c3ccc(F)cc3)nc21 [ralimetinib]
Outline: as §1

[11] = compound: CC(C)(O)CC(=O)NCCn1ccc2ncnc(Nc3ccc(Oc4cccc(C(F)(F)F)c4)c(Cl)c3)c21
Outline: as §1

[12] = compound: CC(C)C1=C2N=C(C=C(N2N=C1)NCC3=CC=CC=C3)NCCCCCCN
Outline: as §1

[13] = compound: CC(C)C[C@@H](C=O)NC(=O)[C@H](CC(C)C)NC(=O)[C@H](CC(C)C)NC(=O)OCc1ccccc1
Outline: as §1

pinometostat = compound: CC(C)N(C[C@H]1O[C@@H](n2cnc3c(N)ncnc32)[C@H](O)[C@@H]1O)[C@H]1C[C@@H](CCc2nc3cc(C(C)(C)C)ccc3[nH]2)C1 [pinometostat]
Outline: as §1

[14] = compound: CC1=C(C(CC(=O)N1)C2=CC=C(C=C2)C(F)(F)F)C(=O)NC3=C(C=C4C(=C3)C=NN4)F
Outline: as §1

[15] = compound: CC1=C(C2=C(C=C1)C(=O)C3=CC=CC=C3N2CCCN)C
Outline: as §1

UniProt Q92878, sequence (Q92878 whole entry, looked up): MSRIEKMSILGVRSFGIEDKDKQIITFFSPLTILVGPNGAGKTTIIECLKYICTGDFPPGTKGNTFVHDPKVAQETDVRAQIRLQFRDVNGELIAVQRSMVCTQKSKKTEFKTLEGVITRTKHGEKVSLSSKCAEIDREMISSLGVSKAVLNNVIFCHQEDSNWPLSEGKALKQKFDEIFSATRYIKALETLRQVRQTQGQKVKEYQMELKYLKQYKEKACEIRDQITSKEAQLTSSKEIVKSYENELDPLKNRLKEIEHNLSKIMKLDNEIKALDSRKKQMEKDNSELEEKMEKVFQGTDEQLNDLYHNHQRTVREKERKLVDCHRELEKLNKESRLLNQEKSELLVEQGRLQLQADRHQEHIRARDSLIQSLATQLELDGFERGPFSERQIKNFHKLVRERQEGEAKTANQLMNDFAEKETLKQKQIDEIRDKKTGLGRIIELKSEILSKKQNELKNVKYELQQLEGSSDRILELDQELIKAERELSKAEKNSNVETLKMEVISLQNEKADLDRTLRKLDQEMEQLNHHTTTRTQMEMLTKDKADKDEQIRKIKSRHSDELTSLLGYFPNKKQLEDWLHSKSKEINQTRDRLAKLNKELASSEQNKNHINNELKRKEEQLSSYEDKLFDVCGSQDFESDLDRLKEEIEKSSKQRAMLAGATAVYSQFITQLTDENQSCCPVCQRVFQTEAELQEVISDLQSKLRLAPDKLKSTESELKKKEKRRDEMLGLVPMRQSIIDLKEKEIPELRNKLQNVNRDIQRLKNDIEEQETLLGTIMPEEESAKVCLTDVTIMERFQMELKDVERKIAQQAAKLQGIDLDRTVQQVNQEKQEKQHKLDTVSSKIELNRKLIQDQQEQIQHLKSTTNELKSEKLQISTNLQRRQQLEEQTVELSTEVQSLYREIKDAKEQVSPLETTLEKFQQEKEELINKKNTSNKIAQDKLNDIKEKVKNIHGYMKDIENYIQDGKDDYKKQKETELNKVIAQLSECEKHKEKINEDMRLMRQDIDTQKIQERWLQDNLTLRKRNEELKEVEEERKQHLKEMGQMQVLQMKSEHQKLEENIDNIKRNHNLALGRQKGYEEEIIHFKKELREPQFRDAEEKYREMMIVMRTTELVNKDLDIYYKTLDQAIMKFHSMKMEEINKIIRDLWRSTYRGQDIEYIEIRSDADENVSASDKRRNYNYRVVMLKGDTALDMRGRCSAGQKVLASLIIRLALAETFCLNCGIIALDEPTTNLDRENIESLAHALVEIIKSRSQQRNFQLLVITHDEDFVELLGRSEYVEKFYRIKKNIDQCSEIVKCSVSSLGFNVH
UniProt Q9BXP2, sequence (Q9BXP2 whole entry, looked up): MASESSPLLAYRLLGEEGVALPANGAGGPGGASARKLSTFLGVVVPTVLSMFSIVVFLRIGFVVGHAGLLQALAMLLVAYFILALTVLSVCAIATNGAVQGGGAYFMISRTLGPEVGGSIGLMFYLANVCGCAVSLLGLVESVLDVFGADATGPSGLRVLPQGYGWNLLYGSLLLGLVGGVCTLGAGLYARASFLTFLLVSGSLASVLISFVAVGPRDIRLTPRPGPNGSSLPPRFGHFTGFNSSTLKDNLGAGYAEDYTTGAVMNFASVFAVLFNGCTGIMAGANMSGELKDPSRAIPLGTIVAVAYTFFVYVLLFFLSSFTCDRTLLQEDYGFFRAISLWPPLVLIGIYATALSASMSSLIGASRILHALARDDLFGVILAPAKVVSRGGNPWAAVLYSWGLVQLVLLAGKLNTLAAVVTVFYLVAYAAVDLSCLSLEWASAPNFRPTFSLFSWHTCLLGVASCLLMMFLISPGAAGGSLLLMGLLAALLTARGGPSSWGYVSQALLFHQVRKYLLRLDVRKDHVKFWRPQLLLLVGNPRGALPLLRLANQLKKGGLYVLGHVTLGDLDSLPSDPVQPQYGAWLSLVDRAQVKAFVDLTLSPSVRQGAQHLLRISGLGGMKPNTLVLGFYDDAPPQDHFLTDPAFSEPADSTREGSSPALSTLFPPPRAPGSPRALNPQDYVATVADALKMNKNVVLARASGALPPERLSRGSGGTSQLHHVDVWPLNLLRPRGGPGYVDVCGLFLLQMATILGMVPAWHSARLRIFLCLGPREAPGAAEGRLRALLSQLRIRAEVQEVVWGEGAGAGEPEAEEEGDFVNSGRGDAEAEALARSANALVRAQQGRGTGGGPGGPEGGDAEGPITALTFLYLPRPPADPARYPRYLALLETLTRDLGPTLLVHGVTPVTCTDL
UniProt Q99643, sequence (Q99643 whole entry, looked up): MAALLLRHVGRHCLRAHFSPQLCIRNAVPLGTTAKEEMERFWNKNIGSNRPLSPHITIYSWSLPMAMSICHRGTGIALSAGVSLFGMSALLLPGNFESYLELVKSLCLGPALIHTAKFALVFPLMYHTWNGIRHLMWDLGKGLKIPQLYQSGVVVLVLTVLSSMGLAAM
UniProt Q96D15, sequence (Q96D15 whole entry, looked up): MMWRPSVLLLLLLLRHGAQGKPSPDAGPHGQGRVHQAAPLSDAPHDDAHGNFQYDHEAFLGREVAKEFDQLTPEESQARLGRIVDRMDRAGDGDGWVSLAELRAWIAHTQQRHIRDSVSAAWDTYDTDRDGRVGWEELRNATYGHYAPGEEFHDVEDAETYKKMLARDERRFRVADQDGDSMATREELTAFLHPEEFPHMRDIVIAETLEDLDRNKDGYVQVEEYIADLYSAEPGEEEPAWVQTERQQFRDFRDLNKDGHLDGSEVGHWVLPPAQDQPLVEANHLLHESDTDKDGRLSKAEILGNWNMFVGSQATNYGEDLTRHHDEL
UniProt P54136, sequence (P54136 whole entry, looked up): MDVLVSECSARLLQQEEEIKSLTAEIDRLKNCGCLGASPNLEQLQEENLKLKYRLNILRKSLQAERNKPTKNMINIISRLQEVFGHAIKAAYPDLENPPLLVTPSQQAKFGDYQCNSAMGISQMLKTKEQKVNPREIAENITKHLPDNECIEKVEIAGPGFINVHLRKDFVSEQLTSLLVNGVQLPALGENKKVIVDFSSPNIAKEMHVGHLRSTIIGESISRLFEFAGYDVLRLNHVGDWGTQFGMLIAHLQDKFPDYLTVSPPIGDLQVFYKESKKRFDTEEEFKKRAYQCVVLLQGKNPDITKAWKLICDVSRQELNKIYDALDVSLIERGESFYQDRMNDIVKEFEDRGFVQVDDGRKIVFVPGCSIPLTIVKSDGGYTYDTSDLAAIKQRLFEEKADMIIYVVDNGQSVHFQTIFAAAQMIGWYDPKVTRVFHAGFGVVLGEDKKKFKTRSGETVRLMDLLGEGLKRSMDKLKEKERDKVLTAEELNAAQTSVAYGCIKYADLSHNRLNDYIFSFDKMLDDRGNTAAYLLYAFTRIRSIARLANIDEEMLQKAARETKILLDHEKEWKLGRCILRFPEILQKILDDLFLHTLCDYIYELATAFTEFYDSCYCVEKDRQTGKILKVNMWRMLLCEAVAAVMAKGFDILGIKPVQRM
UniProt Q96ER3, sequence (Q96ER3 whole entry, looked up): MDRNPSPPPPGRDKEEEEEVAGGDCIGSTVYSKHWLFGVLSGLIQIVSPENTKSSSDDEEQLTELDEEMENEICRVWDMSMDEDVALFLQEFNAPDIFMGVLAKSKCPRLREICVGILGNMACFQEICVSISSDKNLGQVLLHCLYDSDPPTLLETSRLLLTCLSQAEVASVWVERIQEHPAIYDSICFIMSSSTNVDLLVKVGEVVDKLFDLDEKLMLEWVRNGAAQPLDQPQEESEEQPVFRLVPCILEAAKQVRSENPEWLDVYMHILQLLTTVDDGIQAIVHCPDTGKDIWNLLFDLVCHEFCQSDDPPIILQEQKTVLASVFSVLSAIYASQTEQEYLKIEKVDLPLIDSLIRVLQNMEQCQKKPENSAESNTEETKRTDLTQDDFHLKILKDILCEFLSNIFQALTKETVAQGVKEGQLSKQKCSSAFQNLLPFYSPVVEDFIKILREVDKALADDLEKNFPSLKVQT
UniProt P18754, sequence (P18754 whole entry, looked up): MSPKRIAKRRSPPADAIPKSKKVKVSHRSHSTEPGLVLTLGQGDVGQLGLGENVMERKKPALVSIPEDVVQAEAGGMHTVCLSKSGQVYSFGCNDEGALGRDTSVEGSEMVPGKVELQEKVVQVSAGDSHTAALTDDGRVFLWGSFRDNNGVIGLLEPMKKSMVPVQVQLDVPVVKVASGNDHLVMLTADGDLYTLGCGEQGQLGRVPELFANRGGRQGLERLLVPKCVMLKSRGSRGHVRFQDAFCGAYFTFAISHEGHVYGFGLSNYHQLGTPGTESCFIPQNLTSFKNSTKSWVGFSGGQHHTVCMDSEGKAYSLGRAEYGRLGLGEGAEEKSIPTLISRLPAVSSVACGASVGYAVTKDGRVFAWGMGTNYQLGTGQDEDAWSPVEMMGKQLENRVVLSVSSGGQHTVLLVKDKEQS
UniProt Q96I25, sequence (Q96I25 whole entry, looked up): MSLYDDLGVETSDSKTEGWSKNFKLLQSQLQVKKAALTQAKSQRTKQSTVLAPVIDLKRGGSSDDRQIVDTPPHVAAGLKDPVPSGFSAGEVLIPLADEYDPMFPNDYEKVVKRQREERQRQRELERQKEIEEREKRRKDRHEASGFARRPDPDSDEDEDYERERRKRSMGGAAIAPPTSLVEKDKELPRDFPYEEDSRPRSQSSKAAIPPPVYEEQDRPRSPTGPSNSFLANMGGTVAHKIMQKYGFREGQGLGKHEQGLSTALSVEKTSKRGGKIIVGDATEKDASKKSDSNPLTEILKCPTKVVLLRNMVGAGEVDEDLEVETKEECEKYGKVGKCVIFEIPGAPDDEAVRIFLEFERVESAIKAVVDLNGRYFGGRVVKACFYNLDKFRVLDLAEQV

Target	log2 fold change (erlotinib)	log2 fold change [1]	log2 fold change [2]	log2 fold change [3]	log2 fold change [4]	log2 fold change [5]	log2 fold change [6]	log2 fold change [7]	log2 fold change [8]	log2 fold change [9]	log2 fold change (IRAK-1-4 Inhibitor I)	log2 fold change (ibrutinib)	log2 fold change [10]	log2 fold change (ralimetinib)	log2 fold change [11]	log2 fold change [12]	log2 fold change [13]	log2 fold change (pinometostat)	log2 fold change [14]	log2 fold change [15]
RSPRY1 (UniProt Q96DX4)	0.028	0.079	0.016	0.041	0.017	-0.042	-0.006	-0.026	-0.014	0.033	0.018	0.027	0.02	-0.019	-0.036	0	0.079	-0.048	0.033	-0.066
RPS13 (UniProt P62277)	-0.156	-0.17	-0.544	0.088	-0.11	-0.053	-0.088	-0.015	0.101	-0.184	-0.096	0.035	0.103	0.13	0.071	-0.031	0.137	0.345	0.035	-0.759 (active)
RARS (UniProt P54136)	0.023	0.011	-0.169	-0.007	0.019	0	-0.046	-0.005	0.07	-0.155	-0.087	-0.024	0.12	0.097	-0.001	-0.545 (active)	0.096	0.32	0.03	0.009
RCN3 (UniProt Q96D15)	0.033	0.013	0.058	0.048	0.03	-0.029	-0.057	-0.023	0.07	-0.103	0.131	0.075	-0.048	-0.013	0.013	0.047	0.026	-0.035	0.05	-0.031
RBM25 (UniProt P49756)	0.142	-0.037	-0.039	-0.025	-0.014	0.055	-0.012	-0.008	-0.076	-0.137	0.031	0.01	-0.032	0.102	-0.044	0.026	0.057	-0.039	-0.001	0.042
RBM33 (UniProt Q96EV2)	0.017	0.04	-0.022	-0.011	0	0.01	0.001	-0.114	0.034	0.038	-0.058	0.024	-0.063	0.014	0.046	-0.018	-0.01	-0.01	0.001	-0.282 (active)
RAD50 isoform 2 (UniProt Q92878)	0.02	0.034	0.076	0.001	0.029	0	0.02	0.015	-0.034	0.029	-0.005	-0.004	-0.099	-0.03	-0.003	-0.002	-0.014	-0.013	-0.008	0.006
SAAL1 (UniProt Q96ER3)	-0.044	0.028	0.046	0.022	-0.033	0.125	-0.041	-0.007	0.042	-0.03	0.019	-0.035	0.578 (active)	-0.033	-0.112	0.012	0.032	0.073	0.026	0.239 (active)
SDHC (UniProt Q99643)	-0.017	0.033	-0.015	0.033	-0.013	0.17	0.104	0.102	0.008	0.02	0.095	0.004	0.025	-0.055	-0.185	0.012	-0.286	-0.086	0.193	0.108
RECQL (UniProt P46063)	-0.019	0.072	0.066	-0.005	0.046	0.004	-0.004	-0.003	-0.062	0.01	0.013	0.002	-0.023	-0.024	-0.039	-0.033	-0.02	-0.013	-0.031	0.266 (active)
SLC12A9 (UniProt Q9BXP2)	0.023	0.03	0.039	-0.013	-0.04	0.021	0.016	-0.015	-0.019	-0.012	0.112	-0.001	0.016	-0.106	-0.012	-0.165	0.033	-0.018	0.028	0.056
RBM17 (UniProt Q96I25)	0.039	0.044	0.015	-0.023	-0.085	-0.029	0.1	0.011	-0.08	-0.16	-0.037	0.114	-0.179	0.158	-0.077	-0.053	0.029	0.11	-0.005	0.012
RCC1 isoform 2 (UniProt P18754)	0.158	0.195	0.11	0.03	0.105	-0.004	-0.003	0.018	-0.09	0.011	-0.026	-0.04	-0.14	0	-0.16	-0.094	0.041	0.023	-0.08	-0.899 (active)
